Experimental data taken from PubChem BioAssay (NCI).
Compounds without any hit were thinned out: in the full panel of roughly 83,000, 20% have a hit.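 The test compound was applied at a single concentration to cells in 96-well plates for 48 hours, and percent growth was recorded.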 A number with no mark means an inactive call. Active and inactive are the calls of the source. Rule for the calls: active = growth percent below 10; inactive = the rest.

Key:
Experiment in all cases: NCI-60 one-dose screen, 48 h (100 = growth as untreated, 0 = no growth, -100 = all killed)
NCI-H23 lung = conditions: 10 µM unless noted
NCI-H226 lung = conditions: 10 µM unless noted
NCI-H322M lung = conditions: 10 µM unless noted
HOP-62 NSCLC = conditions: 10 µM unless noted
NCI-H460 lung = conditions: 10 µM unless noted
NCI-H522 lung = conditions: 10 µM unless noted
A549/ATCC NSCLC = conditions: 10 µM unless noted
786-0 renal = conditions: 10 µM unless noted
COLO 205 colon = conditions: 10 µM unless noted
HOP-92 NSCLC = conditions: 10 µM

SMILES | growth (NCI-H23 lung) | growth (NCI-H226 lung) | growth (NCI-H322M lung) | growth (HOP-62 NSCLC) | growth (NCI-H460 lung) | growth (NCI-H522 lung) | growth (A549/ATCC NSCLC) | growth (786-0 renal) | growth (COLO 205 colon) | growth (HOP-92 NSCLC)
CCCn1cnc2c(c1=N)C(c1ccc(OC)cc1)c1sc3c(C)cccc3c1O2 (stereo not given) | 23.1% | 63.8% | 45.3% | 43.6% | 6.21% (active) | -3.75% (active) | 29.2% | 31.1% | 7.69% (active) | 
CCO/C=N/C1=C(C#N)C(c2ccc(OC)cc2)c2sc3c(CC)cccc3c2O1 (stereo not given) | 32.2% | 61.8% | 42.2% | 54.8% | 9.18% (active) | 18.6% | 47.1% | 48.7% | 34.4% | 
C#CCn1cccc1CNc1ccc(OC)cc1 | -88.9% (active) | -50.1% (active) | 47% | -45.3% (active) | -50.5% (active) | -57.7% (active) | -47.6% (active) | -69.6% (active) | -60.7% (active) | 
CN1CCC(n2cc(Nc3ncc4c(=O)n(-c5c(Cl)cccc5Cl)cc(Br)c4n3)cn2)CC1 | 8.53% (active) | 33.9% | 41.9% | 28% | 1.23% (active) | -8.22% (active) | 36.2% | 20.5% | 22.5% | 
C=CC(=O)N1CCC=C(c2cc3c(N[C@H](C)c4ccccc4)ncnc3[nH]2)C1 | 83.3% | 58.5% | 31% | 58.5% | 98% |  | 52.1% | 43.6% | 96% | 38%
CCOC(=O)c1c(Nc2ccccc2)nn2c(-c3ccc(OC)cc3)ccnc12 | 86% | 93.5% | 87.1% | 95.3% | 93.5% | 88.1% | 88.7% | 64.5% | 99.9% | 
C=C(C)[C@@H]1CC[C@]2(COCCCNCCC#N)CC[C@]3(C)[C@H](CC[C@@H]4[C@@]5(C)CC[C@H](OCCCNCCC#N)C(C)(C)[C@@H]5CC[C@]43C)[C@@H]12 | 33.4% | 48.8% | 105% | 75.6% | 41.8% |  | 59.2% | 59.8% | 61.8% | 49.7%
CC(=O)c1cc(C(=O)N2c3ccccc3Sc3ccccc32)n2ccc3ccccc3c12 | 62.8% | 45.4% | 61.8% | 42.4% | 30% | -38% (active) | 50.3% | 38.4% | 36.3% | 
O=C(CN1CCN(c2cc(=O)n(-c3ccccc3)c3ccccc23)CC1)Nc1cccc(C(F)(F)F)c1 | 55.5% | 56.6% | 82.4% | 70.6% | 57.9% | 56.5% | 51.8% | 80.5% | 68.5% | 
O=C(O)c1cn(C2CC2)c2cc(N3CCN(C(=O)CN4C(=O)CSC4=O)CC3)c(F)cc2c1=O | 103% | 101% | 101% | 75.8% | 107% |  | 93.5% | 94.1% | 113% | 104%
CC(=O)C1=C(C)NC(NNC(N)=S)=NC1c1ccccc1 (stereo not given) | 92.8% | 99.7% | 101% | 71.8% | 104% |  | 87.9% | 83% | 106% | 78.4%
Cc1occc1-c1nc2s/c(=C/c3ccc(-c4cc(C(F)(F)F)ccc4Cl)o3)c(=O)n2n1 | 104% | 98.1% | 101% | 116% | 109% | 98.2% | 102% | 103% | 112% | 
Nc1nc(-c2cccc([N+](=O)[O-])c2)c(N=Nc2ccc([N+](=O)[O-])cc2Cl)s1 | 0.802% (active) | -2.56% (active) | 13.8% | 21.9% | 1.77% (active) | -3.73% (active) | 15.2% | 3.66% (active) | -61.6% (active) | 
Nc1ccccc1NC(=O)c1ccc(NC(=O)C/C=C/c2cccnc2)cc1 | 41.6% | 46.6% | 47.6% | 36.5% | 46.8% |  | 47.2% | 53.3% | 10.3% | 11.3%
O=C(CSc1nc2ccccc2c(=O)n1-c1ccccc1)Nc1cccc(C(=O)/C=C/c2ccccc2Cl)c1 | 96.8% | 97.1% | 106% | 118% | 101% | 97.4% | 97.6% | 105% | 119% | 
C=C=COc1cccc(/C(N)=N/C(N)=N/c2nc3ccccc3s2)c1 | 75.9% | 83.7% | 103% | 101% | 93.9% | 97% | 104% | 90.3% | 112% | 
O=C(CN1CCN(c2cc(=O)n(-c3ccccc3)c3ccccc23)CC1)Nc1ccc(F)cc1 | 57.5% | 63.6% | 83.6% | 83% | 71.1% | 66.1% | 74.7% | 81.9% | 85.3% | 
COc1cc2nc(Cl)nc(Nc3cccc(C4=Nc5c(N)nc(N)nc5NC(c5ccc6c(c5)OCO6)C4)c3)c2cc1OC (stereo not given) | 78.7% | 85.3% | 83.4% | 40.7% | 55.5% | 74.1% | 86.1% | 61.8% | 89.1% | 
NC(=O)c1cccc(-n2ccc3cc(NC(=O)Nc4ccc(N5CCOCC5)c(C(F)(F)F)c4)ccc32)n1 | 12.3% | -3.89% (active) | 15.8% | 1.56% (active) | 0.481% (active) |  | 10.5% | -41.8% (active) | -48.3% (active) | -16.5% (active)
CNC(=O)c1cc(-c2ccc(NC(=S)Nc3cc(C(F)(F)F)cc(C(F)(F)F)c3)cc2)nc2cccnc12 | 93.7% | 87.8% | 111% | 79.2% | 92.1% |  | 88.3% | 89.3% | 110% | 76.8%

SMILES | growth (NCI-H23 lung) | growth (NCI-H226 lung) | growth (NCI-H322M lung) | growth (HOP-62 NSCLC) | growth (NCI-H460 lung) | growth (NCI-H522 lung) | growth (A549/ATCC NSCLC) | growth (786-0 renal) | growth (COLO 205 colon) | growth (HOP-92 NSCLC)
COc1cc(-c2nn(C(C)(C)C)cc2-c2ccnc(NCCCNS(=O)(=O)c3ccc(F)cc3)n2)ccc1Cl | 82.3% | 72% | 87.4% | 71.9% | 84.2% |  | 50.2% | 76.3% | 96.1% | 70.4%
C[C@@H]1C[C@H]2C(=O)O[C@@H](C)C(NC(=O)[C@H](Cc3cc(F)cc(F)c3)NC(=O)Nc3ccc(Cl)cc3F)C(=O)N3CCC[C@H]3C(=O)N3CCCC[C@H]3C(=O)N[C@@H](CO)C(=O)N2C1 (stereo not given in full) | 37.9% | -4.63% (active) | 48.6% | 33.4% | 14.5% | 19.4% | 26.2% | 42.2% | -23% (active) | 
COc1cc2oc(-c3cccc(N)c3)cc(=O)c2c(OC)c1OC | 110% | 99.9% | 102% | 115% | 106% | 97.4% | 101% | 94.1% | 126% | 
COc1cc(/C=C2\C(=O)Nc3ccccc32)ccc1OCc1ccc(F)cc1 | 99% | 100% | 103% | 100% | 86.4% |  | 108% | 107% | 111% | 99.8%
COc1cc2nc(Cl)nc(Nc3cccc(C4=Nc5c(N)nc(N)nc5NC(c5ccc(Br)cc5)C4)c3)c2cc1OC (stereo not given) | 91% | 93% | 98.1% | 43.5% | 28% | 68.2% | 55.9% | 64.7% | 66.3% | 
COc1ccccc1-n1cc(C#N)c(N)c1C(=O)c1ccc(C)cc1 | 89.4% | 98.4% | 90.8% | 77.7% | 101% | 64% | 89.8% | 94.8% | 95.6% | 
Cc1c(F)cc(C(N)=O)cc1NCC(=O)Nc1ccc([N+](=O)[O-])cc1 | 89.2% | 82.2% | 99.4% | 70.6% | 99% |  | 87.7% | 87.5% | 105% | 75.8%
COc1ccccc1-n1cc(C#N)c(N)c1C(=O)c1ccc(Br)cc1 | 87.8% | 94.4% | 96.7% | 63.5% | 79.7% | 48.7% | 78.6% | 91.9% | 76.5% | 
C=CCn1c(-c2nc3ccc(C(=C(C#N)C#N)c4ccccc4)cc3[nH]2)cc2cc(Br)ccc21 | 46.9% | 66.4% | 70.6% | 59.5% | 42.2% |  | 51.7% | 59.2% | 65.3% | 63%
Cc1cc(-c2ccc(Cl)cc2)n(Cc2nnc(SCC(=O)Nc3ccc(S(N)(=O)=O)cc3)n2-c2ccc([N+](=O)[O-])cc2)n1 | 90.2% | 85.1% | 96% | 104% | 67.1% | 90% | 84.3% | 109% | 97% | 
Cc1cc(C)c(N2C(=O)CC(Nc3ccc(Cl)cc3Cl)C2=O)c(C)c1 (stereo not given) | 104% | 107% | 99.8% | 104% | 105% | 93.6% | 104% | 102% | 124% | 
CCNC(=O)N1CCc2cc(OC)c(OCCc3ccc(OC)cc3)cc2C1c1ccc(OC)cc1C (stereo not given) | 29% | 33.5% | 40.1% | 20.3% | 1.22% (active) | -8.18% (active) | 13.8% | 9.54% (active) | 27.6% | 
c1cn2c(ccc3nc(-c4cn[nH]c4)c4c(c32)CCCC4)n1 | 69.2% | 73.6% | 75.8% | 71.8% | 43.9% | 62.8% | 62.5% | 55.3% | 95.5% | 
CC(=O)N1N=C(c2cccc(-n3cccc3)c2)CC1c1cccc(F)c1 (stereo not given) | 82.1% | 94.5% | 90.3% | 109% | 107% | 94.8% | 95.2% | 102% | 104% | 
COCCNc1ccc2ncc(C#Cc3cncc(C(=O)Nc4ccc(CN5CCN(C)CC5)c(C(F)(F)F)c4)c3)n2n1 | -49.6% (active) | -45.9% (active) | -23% (active) | -48.3% (active) | -82.5% (active) | -76.3% (active) | 3.12% (active) | -64.1% (active) | -83.1% (active) | 
Cc1ccc2sc3c(c2c1)OC(N)=C(C#N)C3c1cccc(F)c1 (stereo not given) | 22.4% | -22.2% (active) | 42.5% | 9.3% (active) | -13.4% (active) | -33.7% (active) | 11.5% | 11.7% | -40.3% (active) | 
COc1ccc(OC)c(-c2nc(SCC(=O)c3ccc(Br)cc3)nc(Nc3ccc(S(N)(=O)=O)cc3)c2C#N)c1 | 58.4% | 50% | 81.7% | 48.4% | 20.8% | 48% | 67.4% | 41.4% | 68.4% | 
CN1CCN(c2nc(-c3csc(-c4ccccc4)n3)cc3ccccc23)CC1 | 66.7% | 97.7% | 72.9% | 70.2% | -26.1% (active) | 37.1% | 53.8% | 46.4% | -84.4% (active) | 
N#Cc1cccc(/C(N)=N/C(N)=N/c2nc3ccccc3s2)c1 | 27.7% | 72% | 48.5% | 45% | 22% | 3.75% (active) | 60.8% | 46% | 17.4% | 
NC(N)=Nc1ccc(Oc2cccc(Nc3ccc(Cl)c(C(F)(F)F)c3)c2)cn1 | -65.6% (active) | -48.8% (active) | -25.9% (active) | -51.2% (active) | -76.2% (active) | -59.5% (active) | -24.1% (active) | -46.3% (active) | -75.9% (active) | 
